Molecules are shown by their SMILES. Records with an inconclusive call do not appear. A call without a number means that no potency is given here. Activity calls are given as the source filed them. Calls come from the whole dose curve; as a rule, active = well fitted inhibition curve with a large enough effect; inconclusive = small, poorly fitted or top-dose-only effect; inactive = flat fitted curve, though single readings scatter.

For the test, the target named is Calcium and integrin-binding protein 1 (Homo sapiens) (UniProt Q99828). In words: Primary qHTS for Identification of Calcium Integrin Binding Protein 1 (CIB1) Competitor (AID 1508620).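 Note: GST tagged CIB1 binding a fluorescein labelled alphaIIb integrin peptide tracer; top concentration of the series differs between compounds.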 The settings on record: CIB1-GST / FITC-alphaIIb peptide fluorescence polarization; series mostly up to 114 µM. In outline: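 CIB1-GST (1 uM final) and compound incubated 15 min at room temperature before adding FITC-alphaIIb peptide tracer (100 nM final). Competition for binding read by fluorescence polarization (ex 480, em 540) after another 15 min at room temperature.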
Sequence of Calcium and integrin-binding protein 1 (Homo sapiens) (Q99828 whole entry, looked up): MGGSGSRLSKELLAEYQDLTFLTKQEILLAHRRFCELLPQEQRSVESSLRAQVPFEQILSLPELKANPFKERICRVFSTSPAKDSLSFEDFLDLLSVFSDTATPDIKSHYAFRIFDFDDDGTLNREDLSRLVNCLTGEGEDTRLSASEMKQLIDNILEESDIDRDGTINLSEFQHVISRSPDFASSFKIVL
For orientation: qHTS replaces the single test concentration by a dilution series.
Consider `CCCCCCOc1cc2c(cc1N(C)c1ncc(C(=O)O)cn1)C(C)(C)CCC2(C)C`, for which the Potency entry is “inactive”.

With `CC1(C)C2CC=C(COC3OC(COC4OCC(O)(CO)C4O)C(O)C(O)C3O)C1C2` (centres undefined), the Potency entry was “inactive”.

As to `CC1(C=O)CC[C@]2(C(=O)O[C@@H]3O[C@H](CO)[C@@H](O)[C@H](O)[C@H]3O)CC[C@]3(C)C(=CCC4[C@@]5(C)C[C@H](O)[C@H](O[C@@H]6OC[C@@H](O)[C@H](O)[C@H]6O)[C@@](C)(CO)C5CC[C@]43C)C2C1` (some centres undefined), the Potency entry is “inactive”.

With `O=C(OCC1=CC(O)C2C=CO[C@@H](O[C@@H]3O[C@H](CO)[C@@H](O)[C@H](O)[C@H]3O)C12)c1ccccc1` (some centres undefined), the Potency result was “inactive”.

On to `C=C1C(=O)OC2/C=C(\CO)CC/C=C(\C=O)CC(OC(=O)CC(C)C)C12` (centres undefined), for which the Potency result is “inactive”.

Turning to `CC(C)(C)CCN1C[C@@H]2C(CNC(=O)c3cc(Cl)cc(Cl)c3)[C@@H]2C1` (some centres undefined), the Potency result was “inactive”.

Take `CC1C(OC(=O)c2ccccc2)C(O)C2C(C(=O)O)=COC(OC3OC(CO)C(O)C(O)C3O)C12` (centres undefined): the Potency result was “inactive”.

Regarding `C=CC(C)(O)CC/C=C(\C)C(=O)OC1C(O)C(CO)OC(OC(=O)C23CCC(C)(C)CC2C2=CCC4C5(C)CCC(OC6OC(COC7OCC(OC(C)=O)C(O)C7OC7OC(COC(C)=O)C(O)C(O)C7O)C(O)C(O)C6O)C(C)(C)C5CCC4(C)C2(C)C(O)C3O)C1OC1OCC(OC2OCC(O)C(OC3OCC(O)C(O)C3O)C2O)C(O)C1O` (centres undefined), the activity change, negative = inhibition was 3.39% [at 12.4 µM] (inactive).

As to `CCc1cc(CN2CC(C(=O)O)C2)sc1-c1noc(-c2ccc(Oc3ccccc3)cc2)n1`, the Potency entry was “inactive”.

As to `C[C@@H]1CCC2C(C)(C)[C@H](O)CC[C@]2(C)[C@@]12Cc1c(O)cc3c(c1O2)CN([C@@H](CCC(=O)O)C(=O)O)C3=O` (some centres undefined), the Potency entry was “inactive”.

Regarding `Cc1ccc(C)c(OCCn2cc(C(=O)O)c3ccccc32)c1`, the Potency entry was “inactive”.

As to `COc1ccc(CNC(=O)c2cc(-c3cncc(C)c3)ncc2-c2nccs2)nc1OC`, the Potency entry was “inactive”.

Take `Nc1nc(Nc2ccc(S(N)(=O)=O)cc2)n(C(=S)Nc2c(F)cccc2F)n1`: the Potency entry is “inactive”.

Regarding `CC[C@]12C=CCN3CC[C@@]4(c5cc([C@@]6(C(=O)OC)C[C@H]7C[C@@H](C(C)(F)F)CN(Cc8c6[nH]c6ccccc86)C7)c(OC)cc5N(C)[C@H]4[C@@](O)(C(=O)OC)[C@@H]1OC(C)=O)[C@@H]32`, the Potency entry was “inactive”.

The values above are taken from PubChem BioAssay (NCATS).
